Compounds with a hit are over-represented: about 12% of the library has one in this group of screens.
USP30 block = inhibitors of human USP30 deubiquitinase; purified USP30, Ub-rhodamine cleavage fluorescence; inhibition, % at 25 µM; 5.3% of 47,000 active
USP17 block = inhibitors of human USP17 deubiquitinase. Ubiquitin carboxyl-terminal hydrolase 17-like protein 5 (Homo sapiens), A8MUK1. purified USP17, Ub-rhodamine cleavage fluorescence, 3 h. inhibition, % at 50 µM. 6.5% of 47,000 active. AID 1645855, 2021
USP28 block = inhibitors of human USP28 deubiquitinase | 3% of 47,000 active | purified USP28, Ub-rhodamine cleavage fluorescence, 30 min | AID 1645857, 2021 | inhibition, % at 25 µM
OTUD3 inh = inhibitors of human OTUD3 deubiquitinase; OTU domain-containing protein 3 (Homo sapiens), Q5T2D3; purified OTUD3, Ub-rhodamine fluorescence, 2 h; inhibition, % at 25 µM; 0.7% of 47,000 active
Large screens that a line does not name were inactive. Rule as the data show it: active = inhibition above about 30%; inactive = the rest.

Cc1cccc(N2CCN(C(=O)c3cnc4sccn4c3=O)CC2)c1C	none
FC(F)(F)c1cnc(N2CCC3(CC2)OCC=CCO3)c(Cl)c1	none
CCn1cc(-c2nc(-c3ccccn3)no2)c(=O)c2cc(F)ccc21	USP17 block 58
Cc1ccc(NC(=O)c2cnc(N3CCOCC3)nc2)cc1C	none
Cc1ccc(S(=O)(=O)N2CC[C@H]3COC(=O)N[C@@H]3C2)cc1	none
CCCC1Cc2c(sc3nc(SCc4ccccc4Cl)nc(N)c23)CO1 (centres undefined)	USP17 block 40
CC1CCc2c(sc3ncnc(N4CCC(=O)CC4)c23)C1 (centres undefined)	none
O=C(CCn1c(=O)c2ccccc2n(CC(=O)Nc2ccc3c(c2)OCCO3)c1=O)NCCc1ccccc1	USP17 block 48
Cc1sc2nc(-c3cccnc3)nc(NCCCN3CCOCC3)c2c1C	USP17 block 33
Cc1cccc(OCc2nc(-c3ccnc(N4CCCC4)c3)no2)c1	USP28 block 32
CC(C)c1ccc(NC(=O)C2CCCN(c3cc(=O)n(C)c(=O)n3C)C2)cc1 (centres undefined)	none
CCn1c(=O)c(-c2ccc(C(=O)Nc3ccccc3F)cc2)nc2cccnc21	USP17 block 48
CC(C)n1c(=O)[nH]c2c(C(=O)N3CCCCC3)snc2c1=O	USP30 block 38
O=C(NCCCN1CCc2ccccc2C1)c1cc2c(s1)CS(=O)(=O)C2	USP17 block 62, USP28 block 41
Oc1ccc2ccccc2c1CN1CCCC1	none
CC(C)(C)C(=O)N1CCCC(c2cncc(N3CC4(CCCCC4)OC3=O)n2)C1 (centres undefined)	USP30 block 45
COc1ccc(OC)c(/C=C(/C#N)c2nc(-c3ccc4c(c3)OCO4)cs2)c1	none
O=C(CCc1nc2ccccc2s1)N1CCCC(c2[nH]nc3nccnc23)C1 (centres undefined)	none (no result: USP30 block, USP28 block)
Cc1nnc2c(SCc3ccccc3F)nc3ccccc3n12	none
Cn1c(=O)[nH]c(=O)c2c1nc(N1CCN(CC(N)=O)CC1)n2CCc1ccccc1	none
O=C(CN1CCCc2ccccc21)Nc1ccc2c(c1)OCO2	none
COc1ccccc1-n1ccn2cc(-c3ccc(C)c(C)c3)nc2c1=O	USP17 block 31.2
Cc1ccc(OCC2Cn3c(nc4c3c(=O)[nH]c(=O)n4C)O2)cc1C (centres undefined)	USP17 block 66 (no result: USP30 block, USP28 block)
Cc1ccc(NC(=O)c2cc(=O)n(C)c3c2c(=O)n(C)c(=O)n3C)cc1C	USP17 block 44
O=c1c2ccccc2oc2nc(-c3cccs3)n(-c3ccccc3)c(=O)c12	USP30 block 32.8, USP17 block 57.5
CC1CCN(S(=O)(=O)c2cn(CC(=O)Nc3cccc(-c4ccno4)c3)cn2)CC1	USP17 block 50
CC1(C)Cc2c(sc3nc(Cc4ccccc4)nc(SCC(=O)Nc4ccccc4)c23)CO1	USP30 block 56, USP17 block 35
O=C(CSc1n[nH]c2nc3ccccc3n12)Nc1ccc2c(c1)OCCO2	USP28 block 31
COCC(=O)N1C[C@@H]2C[C@]2(c2ccccc2)C(=O)c2ncccc21	none
Cn1cc2c(n1)c(=O)n(Cc1ccc(F)cc1)c(=O)n2CC(=O)NCc1ccco1	none
COC(=O)c1ccc2c(=O)n(CCCCCC(=O)NCCc3ccc(S(N)(=O)=O)cc3)c(=O)[nH]c2c1	USP30 block 88, USP28 block 86
CN(C)C(=O)c1csc2nc(-c3ccc(NC(=O)c4cccc(Cl)c4)cc3)cn12	none
Cn1ccc2cc(CCC(=O)NCc3ccncc3)ccc21	none
CCOC(=O)N1CCN(S(=O)(=O)c2ccc(C(=O)Nc3ccc(Br)cc3)cc2)CC1	USP17 block 88
Cc1ccc(N2CC(c3nc4ccccc4n3CCOc3cccc(C)c3)CC2=O)cc1 (centres undefined)	USP30 block 47, USP17 block 48
COc1ccccc1NS(=O)(=O)c1ccc2oc(SCC(=O)c3ccccc3)nc2c1	USP28 block 64
CCOC(=O)c1cc2c(ccn2-c2ccc(F)cc2)n1CC(=O)N1CCN(C(=O)c2ccco2)CC1	USP30 block 44.8, USP17 block 36.5
CCOC(=O)c1noc2nc(C)nc(NCC3CCN(Cc4ccc(F)cc4)CC3)c12	none
Cc1ccc(Cn2nnc3c(=O)[nH]c(C4CCN(C(=O)C5CCCC5)CC4)nc32)cc1	none (no result: USP30 block, USP28 block)
Cc1cc(C#N)c2c(C)ccc(C(C)C)cc1-2	USP28 block 58
CCCC[C@@H](C)/C=C(C)/C=C(\C)C(=O)NC1=C[C@](O)(/C=C/C=C/C=C/C(=O)NC2=C(O)CCC2=O)[C@@H]2O[C@@H]2C1=O	USP17 block 73, USP28 block 73, OTUD3 inh 69
O=C(COC(=O)c1cc2c(s1)CCC2)c1ccc2[nH]c(=O)[nH]c2c1	USP17 block 56, USP28 block 66, OTUD3 inh 36
O=C(Nc1ccc(F)cc1)c1cc(CN2CCCC2)on1	none
O=C(Nc1cc(F)c2nc(N3CCOCC3)ccc2c1)C1CCC1	USP17 block 42.2
Clc1ccccc1CSc1nnc(C2CCCCC2)n1Cc1ccccc1	USP30 block 57, USP17 block 37
Cc1cc(C(=O)N2CCCCC2)c2c(=O)n(Cc3ccccc3C#N)c(=O)n(C)c2n1	none
CCc1[nH]nc(C(=O)N2C[C@@H](c3cccc(F)c3)[C@@H]3NC(=O)CCCC[C@H]32)c1C	none
O=C(Nc1ccc(Cl)cc1)C1CCN(c2nc3nc[nH]c(=O)c3s2)CC1	none
O=c1[nH]c(=O)c2c(-c3ccc(-c4ccccc4)cc3)ccnc2[nH]1	USP30 block 45.0
COc1cccc(-c2cn3ccn(-c4ccccc4)c(=O)c3n2)c1	none
O=C(Nc1cccc(Cl)c1)N1CCC(c2nc(-c3cccnc3)no2)CC1	none
O=C(Cc1ccc(-n2c(=O)[nH]c3ccsc3c2=O)cc1)N1CCC(Cc2ccccc2)CC1	USP17 block 47, USP28 block 37
Cn1c(CN2CCOCC2)nnc1SCc1c(F)cccc1Cl	none
COc1ccc(-c2nc(CNS(=O)(=O)c3ccc(OC)c(C)c3)cs2)cc1	USP17 block 38
COc1ccc(CNC(=O)c2cccc(N3C(=O)N4CCc5c([nH]c6ccccc56)[C@@]4(C)C3=O)c2)cc1	none
CCCNc1cc(-c2ccccc2)nc2nc(-c3cccnc3)nn12	USP17 block 54.3
Cc1cc(C(=O)N2[C@@H](c3ccccc3)C[C@@]3(C)[C@H](O)[C@H](O)CCC[C@@H]23)on1	none
CC1CCN(C(=O)CCS(=O)(=O)c2ccc3c(c2)NC(=O)CCS3)CC1	none
Cc1cc(C(=O)CSc2nc3ccccc3[nH]2)c(C)n1Cc1ccco1	USP17 block 50.2
COc1ccc(CC(=O)Nc2cc(N3CCCS3(=O)=O)ccc2C)cc1	none
O=C(NCCCN1CCOCC1)c1ccc2c(c1)N(Cc1ccc(Cl)cc1)C(=O)c1ccccc1S2	none
O=C(CCCc1c[nH]c2ccccc12)N1CCN(C(=O)c2ccc(Cl)cc2Cl)CC1	none
CC1(O)CC(=O)c2c(cc3cc(O)cc(O)c3c2O)C1 (centres undefined)	USP17 block 77, USP28 block 68, OTUD3 inh 75
O=C(NCC(c1cccnc1)N1CCc2ccccc2C1)C(=O)Nc1ccc2c(c1)OCO2 (centres undefined)	USP17 block 74.5
O=C(Nc1ccccc1)c1ccc(-c2ccccc2)s1	USP17 block 54.0 (no result: USP30 block, USP28 block)
COc1ccc(NC(=O)c2nnn(-c3ccccc3F)c2C)cc1OC	USP28 block 74
COc1ccc(/C=C/C(=O)N2CCCc3ccccc32)cc1OC	none

Source: PubChem BioAssay
